# Test results reported in PubChem BioAssay (Tox21).
# Where “and” joins values, the source holds several entries; their conditions need not be identical. Equal entries are not always repeated. Inconclusive results are not listed. A call without a number means that no potency is given here. Where a structure was tested more than once in an assay, its records may differ in their call. Calls of active or inactive are those of the source. Unless noted, calls follow the shape of the dose curve; as a rule, active = well fitted curve in the direction sought with a large enough effect in the repeat runs; inconclusive = weak or mixed curves; inactive = no such curve, though single readings can be large; an effect the other way counts as inactive or inconclusive.
# Legend:
# [1] = qHTS assay to identify small molecule antagonists of the constitutive androstane receptor (CAR) signaling pathway - cell viability counter screen (AID 1224837); also: nearly all actives have a fitted effect of over 45% in size; also: potency is read from the fitted curve at half-maximal effect
# Summary of the method: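 To flag cytotoxic false antagonists, HepG2 hCAR/CYP2B6-2.2kb cells were treated 23 hr with 15-concentration compound series and 50 nM CITCO at 37 C/5% CO2; CellTiter-Fluor fluorescence was the measured end point.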
# [2] = molecular target: Nuclear receptor subfamily 1 group I member 3 (Homo sapiens) (UniProt Q14994); experiment: qHTS assay to identify small molecule antagonists of the constitutive androstane receptor (CAR) signaling pathway (AID 1224838);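 also: HepG2 cells stably expressing hCAR with CYP2B6 luciferase reporter stimulated by CITCO; nearly all actives have a fitted effect of over 40% in size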; also: potency is read from the fitted curve at half-maximal effect
# Chain of Nuclear receptor subfamily 1 group I member 3 (Homo sapiens) (Q14994 whole entry, looked up): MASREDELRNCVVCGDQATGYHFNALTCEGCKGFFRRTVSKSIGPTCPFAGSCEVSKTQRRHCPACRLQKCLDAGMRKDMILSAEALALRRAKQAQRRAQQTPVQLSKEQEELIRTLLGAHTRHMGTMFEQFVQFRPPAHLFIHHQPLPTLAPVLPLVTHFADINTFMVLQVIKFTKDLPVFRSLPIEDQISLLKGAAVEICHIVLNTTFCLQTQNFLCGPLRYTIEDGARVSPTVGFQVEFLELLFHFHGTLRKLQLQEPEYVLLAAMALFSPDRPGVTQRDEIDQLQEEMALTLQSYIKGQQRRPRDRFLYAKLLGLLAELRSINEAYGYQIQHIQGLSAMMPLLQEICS
# Summary of the method: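 Human hepatoma HepG2 cells expressing hCAR and a CYP2B6 promoter (2.2 kb) luciferase construct; compound titration (15 points) with 50 nM CITCO final, 24 h at 37 C/5% CO2; luminescence via ONE-Glo after 30 min at room temperature.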
# [3] = molecular target: Nuclear receptor subfamily 1 group I member 3 (Homo sapiens) (UniProt Q14994); experiment: qHTS assay to identify small molecule agonists of the constitutive androstane receptor (CAR) signaling pathway (AID 1224839); also: nearly all actives have a fitted effect of over 15% in size; also: potency is read from the fitted curve at half-maximal effect; as to activation: series mostly up to about 92 µM
# Summary of the method: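 A 15-concentration quantitative screen uses HepG2 cells co-transfected stably with human CAR and CYP2B6-2.2kb reporter. Treatment lasts 24 h with 0.75 uM PK11195 final present; ONE-Glo luminescence is the signal.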
# [4] = qHTS assay to identify small molecule antagonists of the estrogen related receptor signaling pathway with the pleiotropic PPARgamma coactivator (PGC) from Tox21 10K library - cell viability counter screen (AID 1224840; active = well fitted cell-killing curve with a large enough effect in the repeat runs, not every such curve was filed as active; also: nearly all actives have a fitted effect of over 40% in size)
# Summary of the method: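 Seeded PGC/ERR cells (2,000/well, 6 h, 37 C/5% CO2) get compound by pin tool; 17.5 h incubation at 37 C; CellTiter-Fluor added, 30 min, fluorescence measured.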
# [5] = qHTS assay to identify small molecule antagonists of the estrogen related receptor signaling pathway with the pleiotropic PPARgamma coactivator (PGC) from Tox21 10K library (AID 1224841; call rule not given here; also: actives are mostly falling curves and most rising ones were filed inactive; nearly all actives have a fitted effect of over 50% in size; also: potency is read from the fitted curve at half-maximal effect)
# Summary of the method: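 Test chemicals dissolved in DMSO were applied to pre-incubated (6 h) PGC/ERR cells at 2,000 cells/well for an 18 h, 37 C treatment; reporter luminescence was then read using One-Glo.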
# [6] = qHTS assay to identify small molecule agonists of the estrogen related receptor signaling pathway with the pleiotropic PPARgamma coactivator (PGC) from Tox21 10K library (AID 1224842); also: nearly all actives have a fitted effect of over 15% in size
# Summary of the method: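 Luminescence from One-Glo (30 min, room temperature) measured after PGC/ERR cells had 18 h at 37 C with pinned compound (23 nL in DMSO). Cells had been seeded at 2,000 per well and pre-incubated 6 h.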
# [7] = molecular target: Thyrotropin receptor (Homo sapiens) (UniProt P16473); experiment: qHTS assay to identify small molecule agonists of the thyroid stimulating hormone receptor (TSHR) signaling pathway (AID 1224843; calls by dose curve; also: nearly all actives have a fitted effect of over 45% in size; also: potency is read from the fitted curve at half-maximal effect)
# Chain of Thyrotropin receptor (Homo sapiens) (P16473 whole entry, looked up): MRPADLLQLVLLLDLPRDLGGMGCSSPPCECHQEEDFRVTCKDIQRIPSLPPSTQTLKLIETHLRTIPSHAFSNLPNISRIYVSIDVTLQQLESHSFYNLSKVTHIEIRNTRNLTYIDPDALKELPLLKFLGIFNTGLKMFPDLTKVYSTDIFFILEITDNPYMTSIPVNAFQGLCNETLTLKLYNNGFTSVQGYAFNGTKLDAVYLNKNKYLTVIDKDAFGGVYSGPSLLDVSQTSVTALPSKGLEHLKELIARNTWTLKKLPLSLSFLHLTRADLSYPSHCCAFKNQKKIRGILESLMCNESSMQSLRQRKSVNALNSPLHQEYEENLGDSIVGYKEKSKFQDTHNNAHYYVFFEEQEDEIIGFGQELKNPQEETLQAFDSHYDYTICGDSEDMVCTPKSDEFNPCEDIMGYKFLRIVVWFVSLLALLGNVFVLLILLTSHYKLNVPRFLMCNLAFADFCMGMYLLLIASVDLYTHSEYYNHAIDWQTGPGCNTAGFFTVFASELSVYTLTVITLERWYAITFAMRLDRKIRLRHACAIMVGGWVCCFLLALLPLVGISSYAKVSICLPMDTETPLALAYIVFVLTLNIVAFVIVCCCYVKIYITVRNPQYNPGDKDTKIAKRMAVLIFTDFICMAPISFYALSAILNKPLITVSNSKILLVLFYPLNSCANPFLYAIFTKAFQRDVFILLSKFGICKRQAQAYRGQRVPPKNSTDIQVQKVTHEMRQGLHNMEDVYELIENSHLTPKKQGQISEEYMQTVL
# Summary of the method: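 Agonist activity read as cAMP rise via d2/cryptate HTRF competition, 1 h room-temperature detection, in HEK293 cells expressing TSHR. Fifteen-point titrations, each run in triplicate, with a 30 min room-temperature incubation beforehand.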
# [8] = qHTS assay to identify small molecule agonists of the hypoxia (HIF-1) signaling pathway - cell viability counter screen (AID 1224844; calls by dose curve; also: nearly all actives have a fitted effect of over 50% in size)
# Summary of the method: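 HRE-bla ME-180; 0.5% dFBS; cpd 17 h, 37C, 5% CO2; CellTiter-Glo lum., 30 min RT, post-FRET read, same wells.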
# [9] = qHTS assay to identify small molecule agonists of H2AX (AID 1224845; active = well fitted activation curve with a large enough effect in the signal ratio in the repeat runs, not every such curve was filed as active; the % refers to the signal ratio; also: potency is read from the fitted curve at half-maximal effect)
# Summary of the method: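 Phospho-H2AX Ser139 measured by HTRF (ex 320 nm; em 665 and 620 nm) after 24 hr antibody incubation. Compounds, 15 concentrations, 0.76% DMSO, were applied to CHO-K1 cells for 3hr at 37C before lysis.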
# [10] = qHTS assay to identify small molecule agonists of the hypoxia (HIF-1) signaling pathway (AID 1224846; active = well fitted activation curve with a large enough effect in the signal ratio in the repeat runs, not every such curve was filed as active; the % refers to the signal ratio)
# Summary of the method: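 Reporter induction in HRE-bla ME-180 cells is taken as agonism: cells sit 5 hrs after plating, receive compounds or DMSO only, incubate 17 hrs at 37C under 5% CO2, and are loaded with CCF4-AM for beta-lactamase FRET measurement.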
SMILES,Potency [1],Potency [2],Potency [3],Potency [4],Potency [5],outcome [6],Potency [7],Potency [8],Potency [9],outcome [10]
CCC(O)OC(O)CC (stereo not given),inactive,inactive,inactive,inactive,inactive,inactive,inactive,inactive,inactive,inactive
N[C@@H](Cc1cc(I)c(Oc2cc(I)c(O)c(I)c2)c(I)c1)C(=O)O,inactive,inactive,inactive,inactive,inactive,inactive,inactive,inactive,inactive,inactive
O=C(O)CC(C(=O)O)C(CC(=O)O)C(=O)O (stereo not given),inactive,inactive,inactive,inactive,,,268 nM (active) and inactive,inactive,inactive,inactive
Cc1occc(=O)c1O,inactive,inactive and 50.9 µM (active),inactive,inactive,,,inactive,inactive,inactive,inactive
CCCCCC/C(C=O)=C\c1ccccc1,inactive,inactive,inactive,,,,inactive,inactive,inactive,inactive
c1ccc2c(c1)ccc1ccccc12,inactive,inactive,inactive,,inactive,inactive,,inactive,inactive,inactive
CCCCCCCCCCCCOCCO,inactive,inactive,inactive,,,,inactive,inactive,inactive,inactive
CCN(CC)c1ccc(C(=O)c2ccccc2C(=O)O)c(O)c1,inactive,inactive,61.3 µM (active) and 34.4 µM (active),,,,inactive,inactive,inactive,
CCCCCOC(C)=O,inactive,2.2 µM (active) and inactive,inactive,,,,inactive,inactive,inactive,inactive
O=c1[nH]c(=O)n([C@H]2C[C@H](O)[C@@H](CO)O2)cc1Br,inactive,inactive,7.81 µM (active) and 10.6 µM (active),,,,inactive,inactive,inactive,
Oc1cccc2ccccc12,inactive,inactive,62.8 µM (active) and 61.1 µM (active),inactive,,,inactive,inactive,103 µM (active),inactive
Cc1cccnc1,inactive,inactive,inactive,,inactive,inactive,inactive,inactive,inactive,inactive
CC1CCC(C(C)C)C(O)C1 (stereo not given),inactive,inactive,inactive,,,,inactive,inactive,inactive,inactive
CCCCCCOCCO,inactive,inactive,inactive,,,,,inactive,inactive,inactive
CCc1ccc(CCOc2ccc(CC3SC(=O)NC3=O)cc2)nc1 (stereo not given),inactive,inactive,inactive,inactive,,,,inactive,inactive,inactive
O=[N+]([O-])c1ccc(/C=C/c2ccc([N+](=O)[O-])cc2S(=O)(=O)O)c(S(=O)(=O)O)c1,inactive,inactive,inactive,inactive,,,,inactive,,inactive
ON=C1CCCCC1,inactive,inactive,inactive,,inactive,inactive,inactive,inactive,inactive,inactive
COS(C)(=O)=O,inactive,inactive,inactive,,35.7 µM (active) and inactive,inactive,inactive,inactive,inactive,inactive
OC[C@H]1O[C@@](CO)(O[C@H]2O[C@H](CO)[C@@H](O)[C@H](O)[C@H]2O)[C@@H](O)[C@@H]1O,inactive,inactive,inactive,,inactive,inactive,,inactive,inactive,inactive
CCCCN(CCCC)CCCC,inactive,inactive,inactive,inactive,,,inactive,inactive,inactive,inactive
O=c1[nH]nnc2ccccc12,inactive,inactive,inactive,,inactive,inactive,inactive,inactive,inactive,inactive
O=C(Oc1ccccc1)c1ccccc1,inactive,inactive,inactive,,inactive,inactive,inactive,inactive,inactive,inactive

SMILES,Potency [1],Potency [2],Potency [3],Potency [4],Potency [5],outcome [6],Potency [7],Potency [8],Potency [9],outcome [10]
C[C@H]1C[C@H]2[C@@H]3CCC4=CC(=O)C=C[C@]4(C)[C@@]3(F)[C@@H](O)C[C@]2(C)[C@@]1(O)C(=O)CO,inactive,inactive,inactive,inactive,,,,inactive,inactive,
CCCC(C)=O,inactive,inactive,inactive,inactive,,,,inactive,inactive,inactive
OCCOCCOCCO,inactive,inactive,inactive,,inactive,inactive,inactive,inactive,inactive,inactive
CC1=CC(=O)NS(=O)(=O)O1,inactive,48.7 µM (active) and inactive,inactive,,,,inactive,inactive,inactive,inactive
CCCCCC(N)=O,inactive,inactive,inactive,,,,inactive,inactive,inactive,inactive
O=C(O)c1cc(O)c(O)c(O)c1,inactive,inactive,inactive,inactive,,,inactive,inactive,,inactive
CCOC(=O)NNc1nncc2ccccc12,inactive,inactive,inactive,,,,inactive,inactive,inactive,inactive
O=C(O)c1cc(=O)c2c(OCC(O)COc3cccc4oc(C(=O)O)cc(=O)c34)cccc2o1,inactive,inactive,inactive,,,,inactive,inactive,inactive,
CCCCC(CC)CO (stereo not given),inactive,inactive,inactive,,,,inactive,inactive,inactive,inactive
Cc1ccc(N(C)C)cc1,inactive,inactive,inactive and 27.3 µM (active),,,,inactive,inactive,inactive,inactive
CCCCCCCC(=O)OC,inactive,inactive,inactive,inactive,,,inactive,inactive,inactive,inactive
CC(C)c1ccc(S(=O)(=O)O)cc1,inactive,inactive,inactive,,,,inactive,inactive,inactive,inactive
C/C=C1/CC2C=CC1C2 (stereo not given),inactive,inactive,inactive,,,,,inactive,inactive,inactive
Nc1cc([N+](=O)[O-])ccc1O,30.6 µM (active),inactive,inactive,,inactive,inactive,inactive,inactive,,inactive
CC(=O)Nc1cccc(O)c1,inactive,inactive,inactive,inactive,,,inactive,inactive,inactive,inactive
CCCCCCCCCCCCc1ccccc1,inactive,inactive,inactive,,inactive,inactive,inactive,inactive,inactive,inactive
O=C(OCCOCCOC(=O)c1ccccc1)c1ccccc1,inactive,inactive,inactive,inactive,,,,inactive,inactive,inactive
COc1ccc(NC(C)=O)cc1N,inactive,inactive,inactive,,,,inactive,inactive,inactive,inactive
CCCCOC(=O)COc1ccc(Cl)cc1Cl,inactive,inactive,inactive,,,,,inactive,inactive,inactive
CCCSc1ccc2nc(NC(=O)OC)[nH]c2c1,,,9.44 µM (active),,,,,,,
C#C[C@]1(O)CC[C@H]2[C@@H]3CCC4=CC(=O)CC[C@@H]4[C@H]3CC[C@@]21C,,,inactive,,,,,,,
